Measured values as given in PubChem BioAssay AID1159580 (chemical genetic matrix, 2015).
About 2,000 (36%) of roughly 5,500 compounds were called active. Another 18% or so got no clear call; they are omitted. Rule as the data show it: active = normalized growth mostly below about 0.91 (no sharp cut-off); inconclusive = no clear call, values can overlap the other calls; inactive = mostly above about 0.92. The list shows a part of the results.

Test: chemical genetic growth profiling, strain panel (AID 1159580);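 also: tested at 20 µM; growth read once vehicle control cultures reached saturation at 30 °C; 1 = growth at the plate median or of vehicle wells; lower values mean less growth of the strain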
Conditions: S. cerevisiae deletion strains, growth OD

Measured: normalized growth

CC(=O)Oc1ccc(/C=C/c2cc(OC(C)=O)cc(OC(C)=O)c2)cc1
inactive: locus YJR066W, strain TOR1, hits give low values 0.972 | locus YJR075W, strain HOC1, hits give low values 0.985 | locus YKL009W, strain mrt4, hits give low values 1.04 | locus YKL068W, hits give low values 1 | locus YKL085W, strain MDH1 (second series), hits give low values 0.999 | locus YKL085W, strain MDH1, hits give low values 0.999 | locus YKL160W, strain elf1, hits give low values 0.959 | locus YKL190W, strain CNB1, hits give low values 1 | locus YKR001C, strain vps1, hits give low values 0.982 | locus YKR026C, strain gcn3, hits give low values 0.979 | locus YKR091W, strain srl3, hits give low values 0.983 | locus YLL001W, strain dnm1, hits give low values 0.966 | locus YLL026W, hits give low values 0.976 | locus YLL041C, strain sdh2, hits give low values 0.98 | locus YLR027C, strain aat2, hits give low values 0.979 | locus YLR039C, strain RIC1, hits give low values 0.928 | locus YLR058C, strain SHM2, hits give low values 0.99 | locus YLR102C, strain apc9, hits give low values 1.03 | locus YLR113W, strain HOG1, hits give low values 0.934 | locus YLR221C, strain rsa3, hits give low values 0.949 | locus YLR258W, strain gsy2, hits give low values 0.957 | locus YLR262C, strain YPT6 (second series), hits give low values 0.907 | locus YLR262C, strain YPT6, hits give low values 0.925 | locus YLR268W, strain sec22, hits give low values 0.999 | locus YLR320W, strain mms22, hits give low values 0.921 | locus YLR330W, strain CHS5, hits give low values 0.996 | locus YLR342W, strain FKS1 (second series), hits give low values 1.01 | locus YLR342W, strain FKS1, hits give low values 0.968 | locus YLR357W, strain rsc2, hits give low values 0.937 | locus YLR370C, strain arc18, hits give low values 0.981 | locus YLR371W, strain rom2, hits give low values 0.995 | locus YLR384C, strain iki3, hits give low values 0.959 | locus YLR418C, strain cdc73, hits give low values 0.889 | locus YML016C, strain PPZ1, hits give low values 0.999 | locus YML032C, strain rad52, hits give low values 1.01 | locus YML120C, strain ndi1, hits give low values 0.985 | locus YML124C, strain tub3, hits give low values 0.998 | locus YMR078C, strain ctf18, hits give low values 1.01 | locus YMR125W, strain sto1, hits give low values 0.974 | locus YMR129W, hits give low values 0.985 | locus YMR205C, strain PFK2, hits give low values 0.948 | locus YMR223W, strain ubp8, hits give low values 0.959 | locus YMR231W, strain pep5, hits give low values 0.965 | locus YMR263W, strain SAP30, hits give low values 0.988 | locus YMR307W, strain GAS1, hits give low values 1.16 | locus YNL067W, strain RPL9B, hits give low values 0.973 | locus YNL071W, strain lat1, hits give low values 0.952 | locus YNL153C, strain GIM3, hits give low values 0.989 | locus YNL183C, strain NPR1, hits give low values 0.935 | locus YNL209W, strain ssb2, hits give low values 0.984 | locus YNL233W, strain BNI4, hits give low values 0.948 | locus YNL248C, strain rpa49, hits give low values 0.961 | locus YNL250W, strain rad50, hits give low values 0.998 | locus YNL271C, strain bni1, hits give low values 1.02 | locus YNL298W, strain CLA4, hits give low values 0.989 | locus YNL307C, strain MCK1, hits give low values 0.977 | locus YNL322C, strain KRE1 (second series), hits give low values 0.964 | locus YNR049C, strain mso1, hits give low values 0.978 | locus YNR052C, strain pop2, hits give low values 0.981 | locus YOL006C, strain TOP1, hits give low values 0.883 | locus YOL012C, strain htz1 0.967 | locus YOL147C, strain pex11, hits give low values 1 | locus YOR001W, strain rrp6, hits give low values 0.96 | locus YOR061W, strain CKA2, hits give low values 1.01 | locus YOR069W, strain VPS5, hits give low values 1 | locus YOR070C, strain gyp1, hits give low values 0.959 | locus YOR080W, strain dia2, hits give low values 1.01 | locus YOR083W, strain WHI5, hits give low values 0.958 | locus YOR106W, strain vam3, hits give low values 0.988 | locus YOR136W, strain idh2, hits give low values 1.01 | locus YOR144C, strain elg1, hits give low values 1.01 | locus YOR184W, strain ser1, hits give low values 0.904 | locus YOR231W, strain MKK1, hits give low values 1 | locus YOR265W, strain rbl2, hits give low values 0.968 | locus YOR270C, strain vph1, hits give low values 0.919 | locus YOR290C, strain snf2, hits give low values 0.944 | locus YOR316C, strain cot1, hits give low values 1.02 | locus YPL051W, strain arl3, hits give low values 0.98 | locus YPL055C, strain LGE1, hits give low values 0.947 | locus YPL078C, strain atp4, hits give low values 0.963 | locus YPL106C, strain sse1, hits give low values 0.91 | locus YPL240C, strain hsp82, hits give low values 0.976 | locus YPL241C, strain CIN2, hits give low values 0.998 | locus YPL256C, strain CLN2, hits give low values 1.04 | locus YPR119W, strain clb2, hits give low values 1.01 | locus YPR141C, strain kar3, hits give low values 1.01 | locus YPR163C, strain tif3, hits give low values 0.994 | locus YPR167C, strain met16, hits give low values 1.02 | strain wtn01, hits give low values 1.01
